“And” between values parts separate entries of the source, which are not always exact repeats. Identical values can stand only once. Records with an inconclusive call do not appear. The source made the active and inactive calls. Unless noted, the call rests on the fitted dose curve; in most records, active means well fitted curve in the direction sought with a large enough effect; inconclusive means small, poorly fitted or top-dose-only effect, or another doubt; inactive means no such curve, though single readings can be large; an effect the other way counts as inactive or inconclusive.
Legend:
[1] = Primary qHTS for Huh7 cytotoxicity: counterscreen for inhibitors of MERS-S pseudotyped particle cell entry (AID 1479147; calls by dose curve); settings: outcome: dose series up to 57.1 µM unless noted
[2] = Cytotoxicity counterscreen for inhibitors of SARS-CoV-2 cell entry (AID 1645845; calls by dose curve; further: nearly all actives have a fitted effect of over 50% in size; further: potency means the concentration at half of the fitted maximal effect); settings: outcome: dose series up to 57.1 µM unless noted
Method in brief: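 Expi293F/hACE2 cells seeded overnight; cpd pin-transferred in DMSO, 1 h preincubation, + media, 48 h 37 C 5% CO2; ATPLite 1step luminescence; normalized to cells and no cells.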

[3] = qHTS for differential inhibitors of proliferation of Plasmodium falciparum line D10 (AID 1877);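 further: parasites grown with compound for 72 h before DNA staining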; further: potency means the concentration at half of the fitted maximal effect
[4] = Cell Viability - LYMP2-008 (AID 980); further: on the % scale 0 is the no-effect control and ±100 the full control effect; nearly all actives have a fitted effect of over 60% in size
Method in brief: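 Human lymphoblastoid cells (2500/well) were plated, held 5 hr at 37 C, then exposed to compounds for 24 hr at 37 C in complete medium. Intracellular ATP was read by CellTiter-Glo luminescence; AC50 from Hill-fitted concentration-response.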

[5] = Cell Viability - LYMP2-014 (AID 983);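 further: series mostly up to about 92 µM; plate controls were DMSO only for no effect and 92 µM tetraoctylammonium bromide for full effect; nearly all actives have a fitted effect of over 50% in size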
Method in brief: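 Human lymphoblastoid cells (2500/well) were pre-incubated 5 hr at 37 C, then exposed to compounds in complete medium for 24 hr at 37 C. Intracellular ATP was read by CellTiter-Glo luminescence after 30 min at room temperature; AC50 from Hill fits.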

[6] = biological target: Glucocorticoid receptor (Homo sapiens) (UniProt P04150); test: qHTS assay for small molecule agonists of glucocorticoid receptor signaling (AID 588532; active means well fitted curve in the direction sought with a large enough effect in the signal ratio, with a control signal flat; the % refers to the signal ratio;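 further: 100% = dexamethasone at 0.1 µM and 0% = DMSO only wells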); settings: HeLa MMTV-bla, beta-lactamase ratio, agonist, 18 h; stronger effect = higher value; percent of dexamethasone control, DMSO zero
Method in brief: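 Titration series, up to 92 uM, applied to GRE-bla HeLa cells for 18 h at 37 C. Detection by CCF4 FRET substrate after 2 h at RT.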

[7] = biological target: Vitamin D3 receptor (Homo sapiens) (UniProt P11473); test: qHTS assay for small molecule antagonists of vitamin D receptor signaling (AID 588541; calls by dose curve;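 further: receptor activated by calcitriol during compound treatment; series mostly up to about 77 µM; on the % scale 0 is the no-effect control and ±100 the full control effect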)
Method in brief: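 VDR-UAS-bla HEK293T cells (2000/well, 2% charcoal-stripped FBS) were treated with titrated compounds plus 1-alpha,25-dihydroxyvitamin D3 (50 nM or 3 nM final) for 16 h at 37 C. CCF4 beta-lactamase fluorescence was read; Hill fits gave IC50.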

[8] = qHTS assay for small molecule activators of the p53 signaling pathway (AID 651743; active means well fitted activation curve with a large enough effect in the signal ratio, not every such curve was filed as active; the % refers to the signal ratio; further: series mostly up to about 92 µM; % of control where 0% means no effect); settings: HCT-116 p53RE-bla, beta-lactamase FRET ratio, 16 h; activation: stronger effect = higher value
Method in brief: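 p53RE-bla HCT-116 cells with a stably integrated beta-lactamase reporter under p53 response elements were plated, rested 5 hours at 37 C/5% CO2, then exposed to compounds in DMSO for 16 hours at 37 C. LiveBLAzer B/G FRET substrate was read after 2 hours at room temperature.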

[9] = Cell Viability - Hek293 (AID 427;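 active means compounds whose dose-response curve shows a full or clear partial loss of cell viability, called from curve shape rather than a numeric limit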;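 further: potency means the concentration at half of the fitted maximal effect; cells exposed to compound for 40 hours at 37 °C before reading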); settings: qHTS
Method in brief: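 HEK293 cells in complete medium were exposed to compound for 40 hr at 37 °C, then cellular ATP was read by CellTiter-Glo luminescence. Data were normalized to DMSO (basal) and 100 uM tamoxifen (100% inhibition), and AC50 came from Hill fits.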

[10] = MultiTox-Fluor Cytotoxicity Assay - LYMP1-001 - Dead Cells (AID 946); further: potency means the concentration at half of the fitted maximal effect
Method in brief: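 LYMP1-001 lymphoblastoid cells (2500/well) treated 16 h at 37 C. Dead-cell protease cleavage of bis-AAF-R110 read at Ex/Em 485/520. Normalized to DMSO and 15 uM tetraoctylammonium bromide; AC50 from Hill fits.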

[11] = Cell Viability - LYMP2-013 (AID 970); further: nearly all actives have a fitted effect of over 55% in size; further: potency means the concentration at half of the fitted maximal effect
Method in brief: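 Human lymphoblastoid cells, 2500/well, were preincubated 5 hr at 37 C, then treated with compounds for 24 hr at 37 C in complete medium. Intracellular ATP was read by CellTiter-Glo luminescence; AC50 from Hill-equation fits of concentration-response data.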

[12] = Cell Viability - LYMP2-017 (AID 972); further: nearly all actives have a fitted effect of over 55% in size; further: potency means the concentration at half of the fitted maximal effect
Method in brief: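 Human lymphoblastoid cells (2500/well) were seeded in complete medium, held 5 hr at 37 C, then exposed to compounds for 24 hr at 37 C. Intracellular ATP was read by CellTiter-Glo luminescence after 30 min at room temperature, with AC50 values from Hill-equation fits.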

[13] = Cell Viability - LYMP2-016 (AID 984); further: nearly all actives have a fitted effect of over 55% in size; further: potency means the concentration at half of the fitted maximal effect
Method in brief: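 qHTS, 1536-well: 2500 LYMP2-016 cells/well, 5 hr 37 C, compound added, 24 hr 37 C, CellTiter-Glo 30 min RT, luminescence. Tetraoctylammonium bromide positive control. AC50 via Hill fit.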

[14] = Cell Viability - LYMP2-022 (AID 987); further: nearly all actives have a fitted effect of over 55% in size; further: potency means the concentration at half of the fitted maximal effect
Method in brief: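 Human lymphoblastoid cells, 2500/well, preincubated 5 hr at 37 C, then exposed to compounds over a concentration range for 24 hr at 37 C in complete medium. Viability read as intracellular ATP by CellTiter-Glo luminescence after 30 min at room temperature; AC50 from Hill fits.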

[15] = Cell Viability - LYMP2-026 (AID 989); further: nearly all actives have a fitted effect of over 50% in size; further: potency means the concentration at half of the fitted maximal effect
Method in brief: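 Human lymphoblastoid cells (2500/well) in complete medium were preincubated 5 hr at 37 C, then exposed to compounds for 24 hr at 37 C. Cellular ATP was read by CellTiter-Glo luminescence; AC50 from Hill-equation fits of concentration-response data.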

[16] = biological target: Peroxisome proliferator-activated receptor delta (Homo sapiens) (UniProt Q03181); test: qHTS assay for small molecule agonists of peroxisome proliferator-activated receptor delta signaling (AID 588534; calls by dose curve;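 further: 0% = DMSO basal wells and 100% = positive control agonist at 10 µM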)
Method in brief: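 Cell-based beta-lactamase reporter assay run in agonist mode: cells seeded and incubated 5 hrs at 37 C, compounds added and incubated 18 hrs at 37 C. CCF4 dye fluorescence read after 2 hrs at RT; EC50 and efficacy from Hill fits.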

[17] = qHTS assay for small molecule antagonists of the retinoid-related orphan receptor gamma (ROR-gamma) signaling pathway - cell viability counter screen (AID 720652; active means well fitted curve in the direction sought with a large enough effect in the repeat runs; an effect the other way counts as inactive or inconclusive;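 further: CHO reporter cells with doxycycline-induced ROR-gamma expression; series mostly up to about 92 µM; compound exposure lasted 16 hr before ATP read; on the % scale 0 is the no-effect control and ±100 the full control effect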)
Method in brief: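 Counter screen in CHO cells carrying TET-inducible ROR-gamma and an ROR response element-luciferase reporter; cells plated 5 hr, compound pinned, doxycycline added, then 16 hr at 37 C. Viability read as intracellular ATP by CellTiter-Glo luminescence.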

[18] = biological target: Nuclear receptor subfamily 1 group I member 2 (Rattus norvegicus) (UniProt Q9R1A7); test: qHTS assay for small molecule activators of the rat pregnane X receptor (rPXR) signaling pathway (AID 651751; call rule not given here; further: 0% is about no effect); settings: rPXR reporter cells, luciferase (One-Glo), 24 h
[19] = Cell Viability - Jurkat (AID 426;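 active means dose-dependent loss of cell ATP signal giving a full or clear fitted curve, ranked by lower potency value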; further: potency means the concentration at half of the fitted maximal effect); settings: qHTS
Method in brief: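 Jurkat (clone E6-1, human T-cell leukemia) cells, 5000/well in complete medium, were exposed to compound for 40 hr at 37 °C. Viability was read as intracellular ATP by CellTiter-Glo luminescence; AC50 came from Hill fits of concentration-response data.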

[20] = Cellular Toxicity (caspase-3) HUV-EC-C (AID 656);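 further: 0% = DMSO basal and 100% = 100 µM tamoxifen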
Method in brief: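 Luminescent caspase-3/7 activation (aminoluciferin substrate cleavage) in HUV-EC-C cells after 16 hr compound exposure, 37°C. Signal normalized to DMSO basal and 100 uM tamoxifen as 100%; AC50 from concentration-response fitted with the Hill equation.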

Nuclear receptor subfamily 1 group I member 2 (Rattus norvegicus), sequence (Q9R1A7 whole entry, looked up): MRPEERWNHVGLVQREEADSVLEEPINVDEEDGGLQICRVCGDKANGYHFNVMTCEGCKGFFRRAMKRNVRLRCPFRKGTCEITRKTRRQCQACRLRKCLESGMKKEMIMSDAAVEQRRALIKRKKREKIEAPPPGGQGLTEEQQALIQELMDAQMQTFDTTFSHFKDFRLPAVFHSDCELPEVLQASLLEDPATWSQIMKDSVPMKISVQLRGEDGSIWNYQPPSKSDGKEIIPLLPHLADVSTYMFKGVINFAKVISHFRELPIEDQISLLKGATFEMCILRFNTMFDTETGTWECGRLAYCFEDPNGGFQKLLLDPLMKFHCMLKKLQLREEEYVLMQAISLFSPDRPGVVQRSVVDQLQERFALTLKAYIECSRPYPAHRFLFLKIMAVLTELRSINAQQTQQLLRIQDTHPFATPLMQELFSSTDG
Peroxisome proliferator-activated receptor delta (Homo sapiens), sequence (Q03181 whole entry, looked up): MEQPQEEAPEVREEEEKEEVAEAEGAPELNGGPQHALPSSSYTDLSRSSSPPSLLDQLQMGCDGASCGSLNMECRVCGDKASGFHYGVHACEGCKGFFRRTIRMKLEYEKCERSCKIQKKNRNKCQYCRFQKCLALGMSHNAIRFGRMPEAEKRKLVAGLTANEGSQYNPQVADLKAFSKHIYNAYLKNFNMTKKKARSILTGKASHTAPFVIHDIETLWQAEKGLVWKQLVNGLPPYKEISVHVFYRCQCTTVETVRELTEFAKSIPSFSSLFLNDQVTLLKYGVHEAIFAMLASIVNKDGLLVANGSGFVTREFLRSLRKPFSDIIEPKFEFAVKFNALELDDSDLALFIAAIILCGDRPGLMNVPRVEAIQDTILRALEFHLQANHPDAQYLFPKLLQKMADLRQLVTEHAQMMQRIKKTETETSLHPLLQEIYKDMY
Glucocorticoid receptor (Homo sapiens), sequence (P04150 whole entry, looked up): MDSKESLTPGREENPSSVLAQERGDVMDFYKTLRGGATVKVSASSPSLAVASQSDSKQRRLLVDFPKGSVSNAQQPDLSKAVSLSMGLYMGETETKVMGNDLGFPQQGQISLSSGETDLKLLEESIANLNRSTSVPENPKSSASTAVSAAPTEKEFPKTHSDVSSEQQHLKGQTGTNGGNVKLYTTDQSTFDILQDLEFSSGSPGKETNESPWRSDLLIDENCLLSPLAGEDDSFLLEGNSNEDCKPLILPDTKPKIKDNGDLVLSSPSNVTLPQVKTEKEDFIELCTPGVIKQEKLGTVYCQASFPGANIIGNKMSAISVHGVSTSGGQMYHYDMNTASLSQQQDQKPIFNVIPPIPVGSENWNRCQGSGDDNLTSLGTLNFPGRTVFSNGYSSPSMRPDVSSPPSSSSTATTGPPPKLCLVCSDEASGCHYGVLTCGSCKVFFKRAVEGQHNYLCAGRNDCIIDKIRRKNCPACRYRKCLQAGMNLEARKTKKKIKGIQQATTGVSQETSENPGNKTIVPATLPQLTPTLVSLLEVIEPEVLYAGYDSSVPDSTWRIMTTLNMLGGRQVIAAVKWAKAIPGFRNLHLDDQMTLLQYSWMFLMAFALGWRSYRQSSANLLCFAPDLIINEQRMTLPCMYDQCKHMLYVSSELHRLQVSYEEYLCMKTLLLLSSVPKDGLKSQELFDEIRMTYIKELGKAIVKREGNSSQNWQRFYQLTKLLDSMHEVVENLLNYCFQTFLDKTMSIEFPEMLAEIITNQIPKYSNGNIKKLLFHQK
Vitamin D3 receptor (Homo sapiens), sequence (P11473 whole entry, looked up): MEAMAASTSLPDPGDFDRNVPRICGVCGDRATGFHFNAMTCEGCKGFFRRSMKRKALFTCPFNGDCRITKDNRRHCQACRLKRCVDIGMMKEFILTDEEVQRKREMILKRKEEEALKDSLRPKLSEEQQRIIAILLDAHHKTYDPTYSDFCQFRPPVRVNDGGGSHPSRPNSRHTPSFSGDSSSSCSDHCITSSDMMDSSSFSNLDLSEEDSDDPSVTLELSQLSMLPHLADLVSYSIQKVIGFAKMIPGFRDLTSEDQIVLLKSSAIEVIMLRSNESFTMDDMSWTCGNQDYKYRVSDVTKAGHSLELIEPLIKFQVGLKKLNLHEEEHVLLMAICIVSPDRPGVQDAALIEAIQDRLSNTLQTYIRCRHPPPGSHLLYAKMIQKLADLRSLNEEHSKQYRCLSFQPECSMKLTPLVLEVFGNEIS

Cc1cc(-n2c(=O)[nH]c(=O)n(C)c2=O)ccc1Oc1ccc(S(=O)(=O)C(F)(F)F)cc1
inactive: Potency [1]

CCC1OC(=O)C(C)C(OC2CC(C)(OC)C(O)C(C)O2)C(C)C(OC2OC(C)CC(N(C)C)C2O)C(C)(O)CC(C)C2NC(COCCOC)OC(C2C)C1(C)O (configuration not stated)
inactive: Potency [2]

CCCCC(=O)O[C@H]1CC[C@H]2[C@@H]3CCc4cc(O)ccc4[C@H]3CC[C@]12C
inactive: Potency [1]

Cc1[nH]c(/C=C2\C(=O)Nc3ccc(F)cc32)c(C)c1C(=O)NCCN1CCCC1
inactive: Potency [2]

Clc1ccc(CCCOCCCN2CCCCC2)cc1
inactive: Potency [2]

CCCCCCCC(=O)CC[C@@H]1[C@@H](C/C=C\CCCC(=O)OC(C)C)[C@@H](O)C[C@H]1O
inactive: Potency [1]

COc1cc([C@@H]2c3cc4c(cc3[C@@H](O[C@@H]3O[C@@H]5CO[C@@H](C)O[C@H]5[C@H](O)[C@H]3O)[C@H]3COC(=O)[C@H]23)OCO4)cc(OC)c1OP(=O)(O)O
inactive: Potency [1] | Potency [2]

O=C(O)c1ccc2nc(-c3cc(Cl)cc(Cl)c3)oc2c1
inactive: Potency [1]

CCCCCCCCCCCCCC[n+]1ccc(C)cc1
active: Potency [2] 5.62 µM
inactive: Potency [1]

C=CCN1CCc2cccc3c2C1Cc1ccc(O)c(O)c1-3 (configuration not stated)
active: Potency [3] 2 µM

O=C(OC1CCN(CCCl)CC1)C(c1ccccc1)c1ccccc1
active: Potency [3] 12.6 µM

CCCN1CCc2cccc3c2C1Cc1ccc(O)c(O)c1-3 (configuration not stated)
active: Potency [3] 2.51 µM

CC(C)[C@@]1(NC(=O)[C@@H]2C[C@@H]3c4cccc5[nH]cc(c45)C[C@H]3N(C)C2)O[C@@]2(O)C3CCCN3C(=O)[C@H](Cc3ccccc3)N2C1=O (some centres not stated)
active: Potency [3] 2.24 µM

O=C(O)C1=CCCN(CCOC(c2ccc(C(F)(F)F)cc2)c2ccc(C(F)(F)F)cc2)C1
inactive: Potency [2]

C[C@]12CC[C@H](O)CC1=CCC1C2CC[C@]2(C)C(=O)CC[C@@H]12 (some centres not stated)
inactive: Potency [3]

CCCN1CCc2cc(O)cc3c2C1Cc1ccc(O)c(O)c1-3 (configuration not stated)
active: Potency [3] 3.98 µM

O=S1OCC2C(CO1)C1(Cl)C(Cl)=C(Cl)C2(Cl)C1(Cl)Cl (configuration not stated)
inactive: Potency [4] | Potency [5] | activation [6] 7.98% | outcome [7] | activation [8] -4.01%

COC(=O)NC(=S)Nc1ccccc1NC(=S)NC(=O)OC
inactive: Potency [9] > 92 µM | Potency [10] | Potency [11] | Potency [12] | Potency [4] | Potency [5] | Potency [13] | Potency [14] | Potency [15] | activation [6] 7.06% and -4.28% | outcome [16] | outcome [7] | activation [8] 0% and 3.95% | Potency [17] | max response [18] 13.9% and 14.6%

C/C=C/c1ccc2c(c1)OCO2
inactive: Potency [19] > 92 µM | Potency [9] > 92 µM | outcome [20] | Potency [10] | Potency [11] | Potency [12] | Potency [4] | Potency [5] | Potency [13] | Potency [14] | Potency [15] | outcome [7] | activation [8] -2.48% | Potency [17] | max response [18] 0.551%

ClC1=C(Cl)C2(Cl)C3C4CC(C5OC45)C3C1(Cl)C2(Cl)Cl (configuration not stated)
inactive: Potency [9] > 92 µM | activation [6] -5.87% | outcome [16] | outcome [7]
active: Potency [10] 31.6 µM | Potency [11] 39.8 µM | Potency [13] 50.1 µM | Potency [14] 39.8 µM | Potency [15] 39.8 µM

ClC(Cl)=C(c1ccc(Cl)cc1)c1ccc(Cl)cc1
inactive: Potency [19] > 92 µM | Potency [9] > 92 µM | outcome [20] | Potency [10] | Potency [11] | Potency [12] | Potency [4] | Potency [5] | Potency [13] | Potency [14] | Potency [15] | activation [6] 4.56% and 6.94% and 2.36% | outcome [16] | outcome [7] | activation [8] -3.15% and -5.84% and 6.09% | max response [18] 1.57% and 5.61% and 0.401%

C=CCc1ccc(OC)cc1
inactive: Potency [19] > 92 µM | Potency [9] > 92 µM | outcome [20] | Potency [10] | Potency [11] | Potency [12] | Potency [4] | Potency [5] | Potency [13] | Potency [14] | Potency [15] | outcome [16] | Potency [17] | max response [18] 0.607%

CCc1cccc(CC)c1N(COC)C(=O)CCl
inactive: outcome [20] | activation [6] 0.967% and -3.2% | outcome [16] | Potency [17] | max response [18] -3.94% and -1.3%
active: Potency [19] 54 µM

CCOCN(C(=O)CCl)c1c(C)cccc1CC
inactive: outcome [20] | activation [6] 5.28% and 1.08% | activation [8] -6.37% and -3.12% | Potency [17] | max response [18] -4.5% and -5.56%
active: Potency [19] 32 µM | Potency [12] 50.1 µM

CCNc1nc(Cl)nc(NC(C)C)n1
inactive: Potency [19] > 92 µM | Potency [9] > 92 µM | outcome [20] | Potency [10] | Potency [11] | Potency [12] | Potency [4] | Potency [5] | Potency [13] | Potency [14] | Potency [15] | activation [6] -2.38% and -6.25% | outcome [16] | outcome [7] | activation [8] -2.86% and -1.26% | Potency [17]

COP(=S)(OC)Oc1ccc([N+](=O)[O-])cc1
inactive: Potency [19] > 92 µM | Potency [9] > 92 µM | outcome [20] | Potency [10] | Potency [11] | Potency [12] | Potency [4] | Potency [5] | Potency [13] | Potency [14] | Potency [15] | outcome [16] | outcome [7] | activation [8] 0.285% and 1.15% | Potency [17] | max response [18] 8.93% and 0.334%

From PubChem BioAssay (NCATS)
